From PubChem BioAssay AID1045 (SRMLSC, 2008)
The whole screen tested about 1,500 compounds, of which about 1,400 (93%) were called active. The rule behind the calls is not given here. So high a share suggests a set chosen from earlier hits. Not all results are given here. Measured potencies and affinities stand elsewhere.

Test: viability of HCT116 lacking mutant beta-catenin – cell-based, human colon tumor, dose response (AID 1045)
Settings: HCT116 beta-catenin knockout viability, CellTiter-Glo, 60 h; series mostly up to 30 µM
For CCCNC(=O)OC[C@H]1O[C@H](CCO/N=C/[C@@H](NS(=O)(=O)c2ccc(C)cc2)[C@H](C)/C=C/CC(=O)OC)C=C[C@@H]1Oc1ccc(OC)cc1, the outcome was “inactive”.
For O=C(Nc1ccccc1Cl)NC1(C(=O)N2CCCC2)CCCCC1, the outcome was “inactive”.
With Cc1ccc(C(=O)c2coc3c2C(=O)C(=O)c2ccccc2-3)cc1 the outcome was “inactive”.
With CCCC(=O)Nc1sc2c(c1C#N)CCCCC2 the outcome was “inactive”.
With CCN1CCN(Cc2ccc(OCc3ccccc3)cc2)CC1 the outcome was “inactive”.
For S=C(NCCc1ccc(Cl)cc1)Nc1ccc(Cl)cc1Cl, the outcome was “inactive”.
With O=C(Nc1cccc(C(F)(F)F)c1)NC1CCCCC1 the outcome was “inactive”.
In the case of C=C1C(O)C[C@H]2C(=C)CCC3[C@H](OC(=O)[C@]3(O)CO)[C@@H]12 (stereo not given in full), the outcome is reported as “inactive”.
With Cc1ccc2cc3cc(C(=O)NCc4ccc5c(c4)OCO5)oc3nc2c1 the outcome was “inactive”.
With Nc1nnc(SCc2ccc(Cl)cc2)s1 the outcome was “inactive”.
With O=C(NC(=S)Nc1ccc2c(c1)OCO2)c1ccc(Cl)cc1 the outcome was “inactive”.
With COC(=O)CN1C(C)=Nc2ccc(Br)cc2C1c1ccccc1 (stereo not given) the outcome was “inactive”.
With COC(=O)C1=C(C)N(Cc2ccco2)C(=O)N[C@@H]1c1cccc(C(F)(F)F)c1 the outcome was “inactive”.
With CCN1CCN(c2cc(C)c3cc(NC(=O)c4ccc5c(c4)OCO5)ccc3n2)CC1 the outcome was “inactive”.
In the case of CCN(CC)S(=O)(=O)c1ccc(NC2CCCc3ccccc32)nc1 (stereo not given), the outcome is reported as “inactive”.
In the case of COc1ccc(-c2cc(C(F)(F)F)nc(S(C)(=O)=O)n2)cc1OC, the outcome is reported as “inactive”.
In the case of O=C(Nc1cccc(-c2nnc(-c3ccccc3)o2)c1)C1CCCCC1, the outcome is reported as “inactive”.
With Cc1ccccc1NC(=O)c1ccc2c(c1)OCCO2 the outcome was “inactive”.
In the case of CSc1n[nH]c(NCc2cccs2)n1, the outcome is reported as “inactive”.
With Cc1cc(C)n(C(=O)CNc2ccc(C)c(C)c2)n1 the outcome was “inactive”.
With CCCC/C(C)=N\NC(=O)CNS(=O)(=O)c1ccc([N+](=O)[O-])cc1 the outcome was “inactive”.
With COc1ccc(-n2c(O)c(/C=N/NS(=O)(=O)c3ccc(C)cc3)c3ccccc3c2=O)cc1OC the outcome was “inactive”.
For COCCN1C(=O)c2oc3ccccc3c(=O)c2C1c1ccc(OC)c(OC)c1 (stereo not given), the outcome was “inactive”.
With O=C(Nc1cccc(C(F)(F)F)c1)/C(=C\c1ccco1)NC(=O)c1cccs1 the outcome was “inactive”.
With O=C(Nc1ccc(-c2nc3ccccc3o2)cc1)c1cccnc1 the outcome was “inactive”.
With O=C(NCc1ccco1)C1CCN(S(=O)(=O)Cc2ccccc2)CC1 the outcome was “inactive”.
With CCOC(=O)c1c(-c2ccc(C)cc2)csc1NC(=O)/C(C#N)=C/c1ccc(O)c(OC)c1 the outcome was “inactive”.
In the case of Cc1ccc(C(=O)NCCc2nnc(SCC(=O)Nc3nc(-c4ccccc4)cs3)n2C)cc1, the outcome is reported as “inactive”.
With CCn1c(Cc2ccc(OC)cc2)nnc1SCC(=O)Nc1cccc(C(=O)OC)c1 the outcome was “inactive”.
With COc1ccc(-c2cc(C(F)F)n3ncc(C(=O)n4ccnc4C)c3n2)cc1 the outcome was “inactive”.
